PubChem BioAssay AID1851 (National Center for Advancing Translational Sciences (NCATS), 2009)
“And” between values parts separate entries of the source, which are not always exact repeats. Identical values can stand only once. Hit rate of the full screen: of about 16,000 compounds, about 4,000 (25%) were called active. Roughly 26% stayed inconclusive and do not appear here. These entries were drawn from the full list. Values without a mark were called inactive. Calls follow the shape of the dose curve; as a rule, active = well fitted curve in the direction sought with a large enough effect; inconclusive = small, poorly fitted or top-dose-only effect, or effect the other way; inactive = no such curve, though single readings can be large or run the other way. Square brackets hold non-standard residues; d marks the D form. Peptide text beside a SMILES is read from it.

Each compound was assayed against Cytochrome P450 2C9 (Homo sapiens) (UniProt P11712) (assay: Cytochrome panel assay with activity outcomes). Settings: recombinant CYP, pro-luciferin dealkylation, luminescence, p450-cyp2c9; series mostly up to 57.1 µM.
% is scaled to controls: 0 for no effect and ±100 for the full control effect.

Cytochrome P450 2C9 (Homo sapiens), sequence (P11712 whole entry, looked up): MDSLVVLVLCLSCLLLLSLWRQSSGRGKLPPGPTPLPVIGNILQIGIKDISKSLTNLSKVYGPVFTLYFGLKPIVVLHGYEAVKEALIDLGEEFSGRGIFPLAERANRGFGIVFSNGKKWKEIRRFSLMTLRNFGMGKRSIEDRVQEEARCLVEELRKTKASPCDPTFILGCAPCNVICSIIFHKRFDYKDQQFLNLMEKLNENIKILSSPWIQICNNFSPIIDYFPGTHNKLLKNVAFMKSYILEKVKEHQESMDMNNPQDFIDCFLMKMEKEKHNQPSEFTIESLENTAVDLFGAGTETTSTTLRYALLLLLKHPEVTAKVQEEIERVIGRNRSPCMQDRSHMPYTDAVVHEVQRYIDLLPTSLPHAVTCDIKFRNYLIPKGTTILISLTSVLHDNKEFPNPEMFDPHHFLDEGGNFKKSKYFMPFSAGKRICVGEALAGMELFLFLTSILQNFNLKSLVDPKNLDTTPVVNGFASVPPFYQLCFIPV

Row | Compound | AC50 | activity, negative = inhibition
1 | N#CCCSC(=S)[C@H]1CCCC1=N |  | -3.69% [at 11.4 µM]
2 | COc1ccccc1CNc1ncncc1-c1cccc(C#N)c1 |  | -22.7% [at 2.29 µM]
3 | CCN(CC)CCC[C@H](C)Nc1c2ccc(Cl)cc2nc2ccc(OC)cc12 | inactive | 
4 | CC(C)=CCC/C(C)=C/CO/N=C1/C[C@@H](O)[C@@H](O)[C@@H]2[C@@H]3C(=O)N(C(C)(C)C)C(=O)[C@H]3CC[C@H]12 |  | 23% [at 11.4 µM]
5 | O=C(NCCCc1ccccc1)c1cccs1 | 15.8 µM (active) | 
6 | CSc1nc2n(n1)C(c1cc(Br)ccc1F)C(C(=O)N(C)C)=C(C)N2 (centres undefined) | 22.4 µM (active) | 
7 | O=C(c1coc2ccccc2c1=O)N1CCN(c2cccc(C(F)(F)F)c2)CC1 | 12.6 µM (active) | 
8 | COC(=O)[C@@]1(Cc2ccccc2)[C@H]2c3cc(C(=O)N4CCCC4)n(CC4CC4)c3C[C@H]2CN1C(=O)c1ccccc1 | 1 µM (active) | 
9 | COC(=O)c1cc(C#N)c(Oc2ccc(OC)cc2)nc1C | 14.1 µM (active) | 
10 | Cc1ccc(S(=O)(=O)CC#CCOC(=O)c2ccc([N+](=O)[O-])cc2)cc1 | 5.62 µM (active) | 
11 | COc1ccc(C2=NC(C(F)(F)F)(C(F)(F)F)c3c(n(C)c(=O)n(C)c3=O)N2)cc1 | 8.91 µM (active) | 
12 | COc1ccc2c(c1)OC1=C(C(=O)CCC1)C2C1=C(O)CCCC1=O (centres undefined) | 22.4 µM (active) | 
13 | COc1ccc(NC(=O)N2CC[C@@]3(CCCN(C(C)=O)C3)C2)cc1 | inactive | 
14 | CC(C)N1CCN(c2ccc(OC[C@@H]3CO[C@@](Cn4cncn4)(c4ccc(Cl)cc4Cl)O3)cc2)CC1 |  | -13% [at 25.6 µM]
15 | Cc1ccc2nc(NC(=O)COC(=O)CSc3nc(C)cc(C)n3)sc2c1 | 3.98 µM (active) | 
16 | Cc1cc(N2CCOCC2)nc2ccc(Cc3ccc4nc(N5CCOCC5)cc(C)c4c3)cc12 | 3.98 µM (active) | 
17 | CCSc1nnc(NC(=O)CSc2nc3c(cc2C#N)CCCC3)s1 | 2.51 µM (active) | 
18 | CCOC(=O)C1CCCN(C(=O)CSCc2ccccc2)C1 (centres undefined) | 10 µM (active) | 
19 | O=C(CCNS(=O)(=O)c1cccs1)N1CCc2ccccc2C1 | inactive | 
20 | CCN(CC)CCOC(=O)[C@@H](Cc1cccc2ccccc12)C[C@@H]1CCCO1 |  | 19.7% [at 25.6 µM]
21 | O=C(CN1CCN(Cc2ccccc2)CC1)c1ccc(Br)cc1 | inactive | 
22 | Cc1nn(Cc2ccc(Cl)cc2)c(C)c1NC(=O)Cn1nc([N+](=O)[O-])c(Cl)c1C | inactive | 
23 | CCn1c2ccccc2c2cc(NC(=O)C/C(C)=N/NC(=O)c3ccccc3N)ccc21 | 35.5 µM (active) | 

Row | Compound | AC50 | activity, negative = inhibition
24 | O=C(O)C1C2CCC(C2)C1C(=O)NCc1ccco1 (centres undefined) | inactive | 
25 | CCOC(=O)Cn1c(-c2ccccc2)nc2ccccc2c1=O | 2 µM (active) | 
26 | Cc1nc2cnc(N3CCN(C)CC3)nc2n(Cc2cccs2)c1=O | inactive | 
27 | CC(C)(C)C(=O)NC(Nc1cccc2cccnc12)C(Cl)(Cl)Cl (centres undefined) | 1.26 µM (active) | 
28 | CCc1ccc(OCC(=O)OC2CCS(=O)(=O)C2)cc1 (centres undefined) | inactive | 
29 | CC1CCN(CC[C@H]2CCCN2S(=O)(=O)c2cccc(O)c2)CC1 | inactive | 
30 | CS(=O)(=O)c1nc2ccccc2n1Cc1ccccc1 | inactive | 
31 | O=C(CCc1nc2ccccc2c(=O)[nH]1)OCC(=O)N1CCN(S(=O)(=O)c2ccccc2)CC1 | inactive | 
32 | COC(=O)c1ccccc1NS(=O)(=O)c1ccc2c3c(cccc13)C(=O)N2 | 0.178 µM (active) | 
33 | CC(=O)c1c(C)nc(-c2ccccc2)n1O | inactive | 
34 | CN(C)CCO[C@](C)(c1ccccc1)c1ccccn1 | inactive | 
35 | Cc1cnc(CNc2ccnc(-c3ccccc3Cl)n2)cn1 |  | 7.84% [at 2.29 µM]
36 | CO[C@H]1COC(=O)C/C=C\[C@H](C)[C@@H](NS(=O)(=O)c2ccc(C)cc2)COC(=O)C/C=C\[C@@H]1C |  | -17.2% [at 11.4 µM] and -4.44% [at 11.4 µM]
37 | COc1ccc2nc(SCC(=O)Nc3ccc4c(c3)OCCO4)[nH]c2c1 | 2.24 µM (active) | 
38 | Clc1ccc2c(c1)C(N1CCNCC1)=Nc1ccccc1O2 | inactive | 
39 | COc1ccc(N(CC(=O)Nc2cccc(C)c2)S(=O)(=O)c2c(C)n[nH]c2C)cc1 | 1.41 µM (active) | 
40 | CCNc1ncc2nc(-c3cc(F)cc(F)c3)c(=O)n(-c3ccc(OC)cc3)c2n1 | inactive | 
41 | Cc1cccc(-c2noc(-c3cc4ccccc4oc3=O)n2)c1 | inactive | 
42 | CCCc1ncc(C[n+]2ccccc2C)c(N)n1 |  | -6.81% [at 25.6 µM]
43 | O=C(O)c1cc(C(=O)C(=O)c2cc(C(=O)O)c(O)c3ccccc23)c2ccccc2c1O | 0.316 µM (active) | 
44 | CSCC[C@H](C=O)NC(=O)[C@H](CC(C)C)NC(=O)[C@H](CC(C)C)NC(C)=O (Ac-Leu-Leu-[dM]-aldehyde) | inactive | 
45 | O=C(c1ccncc1)N1CCC2(CCN(Cc3ccccc3)CC2)CC1 | inactive | 
46 | Cc1ccc(S(=O)(=O)N[C@H]2COC(=O)CC=C[C@@H](C)[C@H]3C=C[C@H](O)[C@@H](COC(=O)CC=C[C@H]2C)O3)cc1 |  | -13.5% [at 11.4 µM] and 14.3% [at 11.4 µM]

Row | Compound | AC50 | activity, negative = inhibition
47 | O=C(/C=C/c1ccc(Br)cc1)NC1CCCCCC1 | inactive | 
48 | CCNc1ncc2nc(-c3ccccc3)c(=O)n(Cc3cccc(OC)c3)c2n1 | inactive | 
49 | CS(=O)(=O)N1CCC[C@@]2(CCN(c3ccccn3)C2)C1 | inactive | 
50 | C[C@@H]1O[C@H](O[C@@H]2[C@H](C)O[C@H](O[C@@H]3[C@H](C)O[C@H](O[C@H]4CC[C@]5(C)[C@@H](CC[C@@H]6[C@H]5C[C@@H](O)[C@]5(C)[C@@H](C7=CC(=O)OC7)CC[C@]65O)C4)C[C@@H]3O)C[C@@H]2O)C[C@H](O)[C@@H]1O | inactive | 
51 | CC1CCCN(C(=O)c2sc3cc([N+](=O)[O-])ccc3c2Cl)C1 (centres undefined) | inactive | 
52 | CCOC(=O)c1c(NC(=O)CSc2nnnn2C)sc(C)c1C | 22.4 µM (active) | 
53 | Cn1cc(/C=N/n2cnc3scc(-c4ccccc4)c3c2=O)c2ccccc21 | 5.01 µM (active) | 
54 | Cc1c(Cl)cccc1Nc1ccccc1C(=O)O | 3.16 µM (active) | 
55 | COc1cccc(Cn2c(=O)c(-c3cccc(C#N)c3)nc3cnc(N4CCN(C)CC4)nc32)c1 | inactive | 
56 | Clc1ccc2c(c1)N(CCCN1CCCC13CCCCC3)c1ccccc1S2 |  | 10.5% [at 11.4 µM]
57 | ClC(=Nc1cccc2ccccc12)N(c1ccccc1)c1ccccc1 | 3.16 µM (active) | 
58 | COc1ccccc1CNc1ccnc(-c2ccc(N(C)C)cc2)n1 |  | -19.9% [at 2.29 µM]
59 | Oc1oc(-c2ccccc2)nc1C=Nc1ccccc1 | 8.91 µM (active) | 
60 | CN(C)Cc1ccccc1-c1cc(-n2ccnc2)ncn1 |  | -14.3% [at 2.29 µM]
61 | Cc1cc(C)c2cc(CN(Cc3nnnn3Cc3ccc(F)cc3)C3CCCC3)c(=O)[nH]c2c1 | 7.08 µM (active) | 
62 | C[C@@H]1CC[C@H]2C(=O)N3[C@@H](CC[C@@H](C)[C@@H]3c3ccc(Br)cc3)C(=O)N2[C@@H]1c1ccc(Br)cc1 | 3.98 µM (active) | 
63 | COC(=O)C1=C(C)NC(C)=C([N+](=O)[O-])[C@@H]1c1ccccc1C(F)(F)F | 0.158 µM (active) | 
64 | O=C(O)C1CCN(c2ncnc3ccc(-c4ccccc4C(F)(F)F)cc23)CC1 |  | 4.43% [at 2.29 µM]
65 | S=C1SCN(C2CCCCCCCCCCC2)CN1C1CCCCCCCCCCC1 |  | -14.2% [at 11.4 µM]
66 | CN(Cc1cccc2ccccc12)Cc1cccc2ccccc12 |  | -23.2% [at 11.4 µM]
67 | Cc1ccc(S(=O)(=O)N[C@H](C(=O)O)C(C)C)cc1 |  | -4.41% [at 11.4 µM]
68 | NC(N)=NC(N)=Nc1c(F)c(F)c(F)c(F)c1F |  | 0.138% [at 11.4 µM]
69 | COc1cc(C(=O)N2CCC(NC(=O)C(Cc3ccc(C(C)C)cc3)NC(C)=O)CC2)cc(OC)c1OC (centres undefined) | inactive | 

Row | Compound | AC50 | activity, negative = inhibition
70 | CCn1c(SCC(=O)N2CCOCC2)nc2oc3c(Cl)cc(Cl)cc3c(=O)c2c1=O | 3.98 µM (active) | 
71 | CC(=O)c1cccc(NC(=O)/C(=C\c2ccco2)NC(=O)c2cccs2)c1 | 8.91 µM (active) | 
72 | CS(=O)(=O)N1CCC2(CCCN(c3ccccn3)C2)CC1 | inactive | 
73 | O=C(O)c1cc(-c2ccc(-c3ccccc3)cc2)nc2cc3ccccc3cc12 |  | -27% [at 11.4 µM]
74 | C=CCc1cccc(C2Nc3ccccc3C(=O)N2O)c1O (centres undefined) | 5.01 µM (active) | 
75 | Cc1ccccc1Oc1ncnc2oc(-c3ccccc3)cc12 | 3.98 µM (active) | 
76 | Cn1c(C(=O)O)c(CC(=O)NCc2cccnc2)c2ccccc21 | 3.55 µM (active) | 
77 | Brc1ccc([C@H]2CN3CCSC3=N2)cc1 | inactive | 
78 | CCCC(=O)Nc1c2c(nn1-c1ccc(C)cc1C)CSC2 | 14.1 µM (active) | 
79 | O=C(Nc1ccc2c(c1)OCCO2)C1CCN(C(=O)c2ccccc2)CC1 | inactive | 
80 | [N-]=[N+]=NC[C@@H]1O[C@@H](n2cnc3c(N)ncnc32)[C@@H]2O[C@@H]21 |  | 2.07% [at 11.4 µM]
81 | COC(=O)Cn1nc(-c2ccccc2)n(-c2ccccc2)c1=S | inactive | 
82 | Cc1nc2nc(C)c(CCC(=O)NCCCN3CCN(c4cccc(Cl)c4)CC3)c(C)n2n1 | inactive | 
83 | C=CCNc1nc(-c2ccc(Cl)cc2)cs1 | 22.4 µM (active) | 
84 | O=C(c1ccccc1)c1ccc2nc(-c3ccc(NC(=O)c4ccccc4F)cc3)[nH]c2c1 | 4.47 µM (active) | 
85 | Cc1ccc(C)c(N(CC(=O)NC2CCCC2)C(=O)c2cc3cc4cccc(C)c4nc3s2)c1 | 0.447 µM (active) | 
86 | COCC(C)NCc1cccc(C)c1 (centres undefined) | inactive | 
87 | CN(CCC(=O)O)S(=O)(=O)c1ccccc1 |  | 22.4% [at 11.4 µM]
88 | CO[C@]1(C2=NCCN2)COc2ccccc2O1 | inactive | 
89 | CO[C@H]1COC(=O)[C@H](C)NC(=O)C/C=C\[C@@H](C)[C@H](OC)COC(=O)[C@@H](OCc2ccccc2)/C=C\[C@@H]1C |  | -13.3% [at 11.4 µM]
